# Data from PMC5540273 (PLoS ONE, 2017).
# Assays:
# Conditions in all cases: concentration: 1 μM, replicates: in singlicate; n = 1
# PAK6 = test system: PAK6
# PAK7 = test system: PAK7
# PCTK1 = test system: T1, PCTK1
# T1 construct: gene CDK16
# PCTK2 = test system: T2, PCTK2
# T2 construct: gene CDK17
# PCTK3 = test system: T3, PCTK3
# T3 construct: gene CDK18
# PDGFRA = test system: PDGFRA
# PDGFRB = test system: PDGFRB
# PDPK1 = test system: PDPK1
# PFTAIRE2 = test system: PFTAIRE2
# PFTK1 = test system: T4, PFTK1
# T4 construct: gene CDK14
# PHKG1 = test system: PHKG1
# PHKG2 = test system: PHKG2
# PIK3C2B = test system: PIK3C2B
# PIK3C2G = test system: PIK3C2G
# PIK3CA = test system: PIK3CA
# PIK3CB = test system: PIK3CB
# PIK3CD = test system: PIK3CD
# PIK3CG = test system: PIK3CG
# PIK4CB = test system: T5, PIK4CB
# T5 construct: gene PI4KB
# PIKFYVE = test system: PIKFYVE
# 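Also: KINOMEscan kinase panel screen.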
SMILES,%Inh (PAK6),%Inh (PAK7),%Inh (PCTK1),%Inh (PCTK2),%Inh (PCTK3),%Inh (PDGFRA),%Inh (PDGFRB),%Inh (PDPK1),%Inh (PFTAIRE2),%Inh (PFTK1),%Inh (PHKG1),%Inh (PHKG2),%Inh (PIK3C2B),%Inh (PIK3C2G),%Inh (PIK3CA),%Inh (PIK3CB),%Inh (PIK3CD),%Inh (PIK3CG),%Inh (PIK4CB),%Inh (PIKFYVE)
Fc1cc(Cl)ccc1Nc1ccnc2cc(-c3ccc(CN4CCCCC4)o3)ccc12 [GW560116],0%,16%,0%,0%,27%,65%,94.8%,100%,0%,18%,0%,0%,0%,0%,0%,0%,0%,0%,0%,0%
Cc1cc(NCC(c2ccccc2)c2ccccc2)nc(NCc2ccc(C(F)(F)F)cc2)n1 [GW497681],0%,0%,0%,13%,35%,0%,21%,0%,13%,18%,0%,0%,0%,0%,0%,0%,0%,0%,0%,0%
Cl.c1ccc(-c2n[nH]cc2-c2ccnc(-c3ccc(CN4CCOCC4)cc3)c2)nc1 [GW776245],14%,0%,0%,11%,6%,0%,0%,21%,19%,0%,0%,14%,16%,0%,0%,0%,0%,33%,0%,0%
Cc1nnc(-c2ccc3occ(-c4ccc(S(C)=O)cc4)c3c2)[nH]1 (stereo not shown),13%,5%,8%,0%,0%,36%,0%,0%,24%,6%,15%,16%,3%,17%,9%,28%,0%,5%,0%,17%
CC(C)(C)c1ccc(C(=O)Nc2cn3cc(-c4cccnc4)ccc3n2)cc1,15%,10%,0%,13%,19%,57%,95.4%,2%,2%,22%,8%,34%,0%,24%,0%,45%,0%,0%,16%,22%
CCn1c(-c2cccnc2O)nc2cnccc21 [SB-736715],0%,3%,0%,0%,0%,0%,0%,0%,11%,0%,0%,3%,0%,0%,0%,0%,0%,1%,24%,22%
Cc1ccc(-c2cc(-c3c[nH]nc3-c3ccccn3)ccn2)cc1 [GW684088],9%,19%,0%,19%,40%,7%,22%,0%,0%,32%,0%,27%,0%,1%,2%,8%,1%,4%,2%,30%
Cl.NC(=O)c1cccc(Nc2nccc(Nc3ccc(Oc4cccc(Cl)c4)c(Cl)c3)n2)c1 [GW659008],0%,5%,0%,7%,9%,0%,68%,0%,4%,8%,4%,0%,0%,0%,0%,0%,0%,0%,82%,0%
COC(=O)c1c(-c2ccccc2)c2cc(OC)ccc2c(=O)n1Cc1ccccc1,3%,5%,0%,4%,9%,70%,99.5%,0%,10%,6%,7%,31%,0%,0%,3%,14%,5%,0%,0%,13%
O=C(Nc1ccccc1)Nc1cccc(Oc2ccc3nccn3n2)c1,0%,29%,0%,5%,0%,98.9%,100%,0%,57%,0%,0%,9%,0%,0%,0%,0%,14%,6%,0%,0%
COc1cc2ncnc(Nc3ccc4nc(-c5ccccc5)[nH]c4c3)c2cc1OC.Cl [GW282450],11%,12%,0%,0%,1%,0%,28%,0%,8%,19%,0%,6%,0%,0%,0%,0%,0%,0%,0%,0%
